Laboratory results as given in PubChem BioAssay (EPA / NIEHS).
Active and inactive are the calls of the source. Rule for the calls: active = hit-call score of the fitted dose curve at least 0.9, where 1 is the maximum; inactive = score below 0.9.

Columns and labels:
[1] = ATG_E_Box_CIS: Attagene CIS-FACTORIAL HepG2 Assay for human Enhancer Box (E-box) (AID 2282936); conditions: HepG2 E-box cis-reporter transcription, actives raise or lower the signal
Procedure, shortened: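 Cells: HepG2 (human liver), transient MRTU transfection. Exposure 24 h. RNA → oligo(dT) RT → PCR → 6-FAM label → HpaI → CE. Activity fitted both directions relative to DMSO.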

[2] = ATG_M_61_CIS: Attagene CIS-FACTORIAL HepG2 Assay for M61 Transcription Factor (Internal Marker) (AID 2282937); conditions: HepG2 Attagene CIS-FACTORIAL M61 internal marker reporter; actives raise or lower the signal
Procedure, shortened: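 Readout is reporter mRNA by RT-PCR, fluorescent primer extension and capillary electrophoresis, with gain or loss fitted relative to DMSO. Transfected HepG2 cells carrying endogenous-TF-driven cis reporters were exposed to chemicals for 24 hours.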

[3] = ATG_EGR_CIS: Attagene CIS-FACTORIAL HepG2 Assay for human Early Growth Response 1 (EGR1) (AID 2282938); conditions: HepG2 Attagene CIS-FACTORIAL EGR reporter mRNA; actives raise or lower the signal
Procedure, shortened: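 After 24 h compound exposure, RNA from reporter-transfected HepG2 cells was reverse-transcribed, PCR-amplified, fluorescently labelled and resolved by capillary electrophoresis. EGR1 reporter transcript changes, up or down, were fitted against DMSO, reflecting endogenous transcription-factor activity.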

[4] = ATG_M_19_CIS: Attagene CIS-FACTORIAL HepG2 Assay for M19 Transcription Factor (Internal Marker) (AID 2282939); conditions: HepG2 Attagene CIS-FACTORIAL M19 internal marker reporter; actives raise or lower the signal
Procedure, shortened: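 Transfect HepG2 with MRTU reporter library → dose chemical, 24 h → isolate total RNA, reverse-transcribe with oligo(dT) → PCR, 6-FAM label, HpaI cut (2 h, 37 C) → capillary electrophoresis. Bidirectional fit vs DMSO.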

[5] = ATG_Ets_CIS: Attagene CIS-FACTORIAL HepG2 Assay for human Erythroblast Transformation Specific (ETS) (AID 2282941); conditions: HepG2 ETS cis-reporter transcription, actives raise or lower the signal
Procedure, shortened: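 HepG2 cells transiently transfected with cis-promoter reporter transcription units were dosed for 24 h; reporter mRNA was measured by RT-PCR, 6-FAM primer extension, HpaI digestion and capillary electrophoresis, with bidirectional fitting against DMSO baseline.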

[6] = target: Hepatocyte nuclear factor 3-beta (Homo sapiens) (UniProt Q9Y261); test: ATG_FoxA2_CIS: Attagene CIS-FACTORIAL HepG2 Assay for human Forkhead box A2 (FOXA2) (AID 2282942); conditions: HepG2 cis-reporter transcription factor activity, 24 h; actives raise or lower the signal
Procedure, shortened: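 Endogenous transcription factor activity is captured via cis-element-driven reporter transcripts in transfected HepG2. Total RNA taken at 24 h post-dosing; labelled RT-PCR products resolved by capillary electrophoresis. Gain or loss fitted versus DMSO.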

[7] = ATG_FoxO_CIS: Attagene CIS-FACTORIAL HepG2 Assay for human Forkhead box O (FoxO) (AID 2282943); conditions: HepG2 Attagene cis-reporter, FoxO element, mRNA; actives raise or lower the signal
Procedure, shortened: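 Endogenous transcription factor activity read from multiplexed cis-promoter reporter transcripts in transiently transfected HepG2, 24 h after dosing. Reporter RNA measured via RT-PCR plus capillary electrophoresis of FAM-labeled products; gain or loss relative to DMSO.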

[8] = ATG_GATA_CIS: Attagene CIS-FACTORIAL HepG2 Assay for human GATA Binding Protein (AID 2282944); conditions: HepG2 GATA cis-element reporter, Attagene multiplex mRNA; actives raise or lower the signal
Procedure, shortened: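 Transient MRTU transfection, HepG2, 24 h compound exposure. Total RNA → oligo(dT) RT → PCR → 6-FAM primer extension → HpaI cut → CE. Bidirectional fit vs DMSO.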

[9] = ATG_GLI_CIS: Attagene CIS-FACTORIAL HepG2 Assay for human Zinc Finger Protein GLI1 (AID 2282945); conditions: HepG2, Attagene cis-factorial reporter mRNA, GLI element; actives raise or lower the signal
Procedure, shortened: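 Bidirectional curve fits relative to DMSO, using reporter mRNA levels from RT-PCR plus capillary electrophoresis. Cells were HepG2 transiently carrying cis-regulated reporter constructs, harvested 24 h after dosing.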

[10] = ATG_ERE_CIS: Attagene CIS-FACTORIAL HepG2 Assay for Estrogen Response Element (ERE) (AID 2282940); conditions: HepG2 ERE cis-reporter, Attagene RNA transcript; actives raise or lower the signal
Procedure, shortened: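 Transient MRTU transfection of human HepG2; cis-element promoters; 24 h dosing; total RNA → RT (oligo dT) → PCR → 6-FAM primer extension → HpaI digest → CE fluorescence. Bidirectional fit, DMSO baseline.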

Chain of Hepatocyte nuclear factor 3-beta (Homo sapiens) (Q9Y261 whole entry, looked up): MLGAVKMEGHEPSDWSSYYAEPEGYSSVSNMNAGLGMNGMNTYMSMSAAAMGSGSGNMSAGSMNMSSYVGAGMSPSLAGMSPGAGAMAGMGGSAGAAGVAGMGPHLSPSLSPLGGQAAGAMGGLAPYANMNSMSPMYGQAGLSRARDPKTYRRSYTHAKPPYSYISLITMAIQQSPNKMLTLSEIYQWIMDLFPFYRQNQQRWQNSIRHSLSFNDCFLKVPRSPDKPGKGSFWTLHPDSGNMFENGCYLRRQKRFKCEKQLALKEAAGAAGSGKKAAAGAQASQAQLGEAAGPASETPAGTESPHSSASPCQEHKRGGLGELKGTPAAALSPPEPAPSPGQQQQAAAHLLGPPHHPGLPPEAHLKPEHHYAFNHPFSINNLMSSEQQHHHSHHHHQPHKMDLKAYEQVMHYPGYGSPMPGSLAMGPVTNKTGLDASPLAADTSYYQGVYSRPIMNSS

Structure (SMILES)	outcome [1]	outcome [2]	outcome [3]	outcome [4]	outcome [5]	outcome [6]	outcome [7]	outcome [8]	outcome [9]	AC50 [7]	AC50 [3]	AC50 [5]	outcome [10]	AC50 [1]	AC50 [8]	AC50 [9]
CSc1nnc(C(C)(C)C)c(=O)n1N	inactive	inactive	inactive	inactive	inactive	inactive	inactive	inactive	inactive							
COc1cccc(C(=O)NN(C(=O)c2cc(C)cc(C)c2)C(C)(C)C)c1C	inactive	inactive	inactive	inactive	inactive			inactive	inactive	12.9 µM (active)						
CCCSP(=O)(OCC)SCCC	inactive	inactive	inactive	inactive	inactive	inactive	inactive	inactive	inactive							
COc1ccc(C(=CC(=O)N2CCOCC2)c2ccc(Cl)cc2)cc1OC	inactive	inactive		inactive		inactive	inactive	inactive	inactive		28.4 µM (active)	23.2 µM (active)				
Cc1nn(-c2cc(NS(C)(=O)=O)c(Cl)cc2Cl)c(=O)n1C(F)F	inactive	inactive	inactive	inactive	inactive		inactive	inactive	inactive							
CCOP(=O)(OCC)Oc1cc(C)nc(C(C)C)n1	inactive	inactive	inactive	inactive	inactive		inactive	inactive	inactive							
CSc1nc(NC(C)C)nc(NC(C)C)n1	inactive	inactive	inactive	inactive	inactive		inactive	inactive	inactive				inactive			
CNC(=O)ON=C(C)SC	inactive	inactive	inactive	inactive	inactive		inactive	inactive	inactive							
CCOC(=O)COc1cc(-c2nn(C)c(OC(F)F)c2Cl)c(F)cc1Cl	inactive	inactive	inactive	inactive	inactive	inactive	inactive	inactive	inactive							
CCOP(=S)(OCC)Oc1ccc([N+](=O)[O-])cc1	inactive	inactive	inactive	inactive	inactive		inactive	inactive	inactive							
COP(=O)(OC)OC(Br)C(Cl)(Cl)Br (stereo not given)	inactive	inactive		inactive	inactive		inactive	inactive	inactive				inactive			
CCCCSP(=O)(SCCCC)SCCCC		inactive	inactive	inactive	inactive		inactive							56.5 µM (active)	81.2 µM (active)	79.8 µM (active)
CC(C)=CC1C(C(=O)OCN2C(=O)C3=C(CCCC3)C2=O)C1(C)C (stereo not given)	inactive	inactive		inactive	inactive	inactive	inactive	inactive	inactive		62.1 µM (active)					
CN(C)[C@@H]1C(=O)C(C(N)=O)=C(O)[C@@]2(O)C(=O)C3=C(O)c4c(O)cccc4[C@@](C)(O)[C@H]3[C@H](O)[C@@H]12	inactive	inactive	inactive	inactive	inactive	inactive	inactive	inactive	inactive							
CON=C(C(=O)OC)c1ccccc1CON=C(C)c1cccc(C(F)(F)F)c1		inactive	inactive	inactive	inactive		inactive	inactive	inactive					12.5 µM (active)		
CC(C)[C@H](C(=O)O[C@H](C#N)c1cccc(Oc2ccccc2)c1)c1ccc(Cl)cc1	inactive	inactive	inactive	inactive	inactive	inactive	inactive	inactive	inactive							
CCOP(=S)(OCC)Oc1ccc2c(C)c(Cl)c(=O)oc2c1	inactive	inactive	inactive	inactive	inactive	inactive	inactive	inactive	inactive							
